# The supplement of paper PMC10849652
# About 7,900 targets were measured; listed, in parts, are those with a hit and a random draw of the rest. About 0.6% of all pairs of compound and target were hits. Unmarked numbers belong to inactive results.
# Key:
# Test in all cases: log2 fold change, soluble protein after heating vs DMSO (PISA); higher = thermal stabilisation; K562 cells, 10 uM, 30 min; active = over 0.2 and 3.5 SD of the protein, either way, in both replicates (recomputed)
# [1] = compound: NC(=O)Nc1cc(-c2cccc(F)c2)sc1C(=O)N[C@H]1CCCNC1
# Outline: (§1)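 Soluble protein was quantified by TMTpro 16plex LC-MS/MS after channel sums were equalised. It was obtained as the supernatant after 21,000xg for 90 min from pooled aliquots of K562 cells (2×10^6 cells/mL, 10 μM compound, 30 min) heated for 3 min across 48°C-58°C and extracted in PBS with 0.5% NP-40 at 4°C. Thermal stability values are relative to control samples and come from duplicates. They are given as log2 fold changes.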
# [2] = compound: NC(=O)c1cnc(N[C@@H]2CCCC[C@@H]2N)nc1Nc1cccc(-n2nccn2)c1
# Outline: as §1
# [3] = compound: NC1(c2ccc(-c3nc4ccn5c(=O)[nH]nc5c4cc3-c3ccccc3)cc2)CCC1
# Outline: as §1
# [4] = compound: NCC(=O)Nc1ccc(-n2nc(C(F)(F)F)cc2-c2ccc3c(ccc4ccccc43)c2)cc1
# Outline: as §1
# entinostat = compound: Nc1ccccc1NC(=O)c1ccc(CNC(=O)OCc2cccnc2)cc1 [entinostat]
# Outline: as §1
# vorinostat = compound: O=C(CCCCCCC(=O)Nc1ccccc1)NO [vorinostat]
# Outline: as §1
# citarinostat = compound: O=C(CCCCCCNC(=O)c1cnc(N(c2ccccc2)c2ccccc2Cl)nc1)NO [citarinostat]
# Outline: as §1
# silmitasertib = compound: O=C(O)c1ccc2c(c1)nc(Nc1cccc(Cl)c1)c1ccncc12 [silmitasertib]
# Outline: as §1
# [5] = compound: O=C1NC(=O)C(c2cnc3ccccn23)=C1c1cn2c3c(cc(F)cc13)CN(C(=O)N1CCCCC1)CC2
# Outline: as §1
# [6] = compound: c1cc(OCCN2CCCCC2)cc(-c2n[nH]c3ccc(-c4nnc[nH]4)cc23)c1
# Outline: as §1
# entospletinib = compound: c1cn2cc(-c3ccc4cn[nH]c4c3)nc(Nc3ccc(N4CCOCC4)cc3)c2n1 [entospletinib]
# Outline: as §1
# Chain of UniProt Q96KE9 (Q96KE9 whole entry, looked up): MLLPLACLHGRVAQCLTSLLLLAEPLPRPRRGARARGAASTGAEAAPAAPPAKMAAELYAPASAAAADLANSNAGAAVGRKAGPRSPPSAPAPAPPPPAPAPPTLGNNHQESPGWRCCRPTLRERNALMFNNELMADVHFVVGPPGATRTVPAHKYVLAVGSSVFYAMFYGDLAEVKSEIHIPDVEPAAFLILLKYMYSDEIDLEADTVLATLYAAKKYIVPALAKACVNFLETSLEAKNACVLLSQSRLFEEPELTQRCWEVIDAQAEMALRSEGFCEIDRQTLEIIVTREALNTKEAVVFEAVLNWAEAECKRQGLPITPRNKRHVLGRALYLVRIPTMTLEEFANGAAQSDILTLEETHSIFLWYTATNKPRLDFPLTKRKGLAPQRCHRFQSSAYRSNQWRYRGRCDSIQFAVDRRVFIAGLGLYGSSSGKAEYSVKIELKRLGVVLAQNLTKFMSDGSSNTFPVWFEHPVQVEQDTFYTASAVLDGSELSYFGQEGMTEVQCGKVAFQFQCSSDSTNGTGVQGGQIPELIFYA
# Chain of UniProt Q8TDN6 (Q8TDN6 whole entry, looked up): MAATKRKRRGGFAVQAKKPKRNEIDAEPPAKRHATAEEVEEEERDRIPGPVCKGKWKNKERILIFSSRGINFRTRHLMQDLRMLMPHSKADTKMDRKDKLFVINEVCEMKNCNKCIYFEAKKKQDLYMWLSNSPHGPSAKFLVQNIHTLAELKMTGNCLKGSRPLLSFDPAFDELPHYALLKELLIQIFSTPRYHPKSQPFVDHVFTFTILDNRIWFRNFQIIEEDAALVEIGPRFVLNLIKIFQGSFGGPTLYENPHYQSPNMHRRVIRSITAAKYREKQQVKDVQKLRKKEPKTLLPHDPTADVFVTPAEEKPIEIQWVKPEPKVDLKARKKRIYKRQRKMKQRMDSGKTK
# Chain of UniProt Q9H845 (Q9H845 whole entry, looked up): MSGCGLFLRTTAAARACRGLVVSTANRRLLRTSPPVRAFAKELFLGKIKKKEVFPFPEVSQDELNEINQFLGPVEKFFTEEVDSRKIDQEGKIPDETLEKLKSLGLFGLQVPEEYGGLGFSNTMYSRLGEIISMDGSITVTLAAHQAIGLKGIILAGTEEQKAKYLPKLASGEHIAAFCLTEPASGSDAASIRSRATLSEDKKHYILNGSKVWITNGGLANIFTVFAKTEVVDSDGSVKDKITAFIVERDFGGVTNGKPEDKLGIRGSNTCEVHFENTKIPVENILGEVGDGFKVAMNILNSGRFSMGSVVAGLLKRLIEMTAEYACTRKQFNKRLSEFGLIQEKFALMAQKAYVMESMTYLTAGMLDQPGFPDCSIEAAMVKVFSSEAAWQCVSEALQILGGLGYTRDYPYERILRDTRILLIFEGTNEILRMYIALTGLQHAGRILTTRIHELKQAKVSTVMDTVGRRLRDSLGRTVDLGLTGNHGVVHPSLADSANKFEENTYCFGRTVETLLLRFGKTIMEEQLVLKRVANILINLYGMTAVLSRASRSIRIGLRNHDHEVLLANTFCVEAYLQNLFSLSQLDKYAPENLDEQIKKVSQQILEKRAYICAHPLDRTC
# Chain of UniProt Q9NYF8 (Q9NYF8 whole entry, looked up): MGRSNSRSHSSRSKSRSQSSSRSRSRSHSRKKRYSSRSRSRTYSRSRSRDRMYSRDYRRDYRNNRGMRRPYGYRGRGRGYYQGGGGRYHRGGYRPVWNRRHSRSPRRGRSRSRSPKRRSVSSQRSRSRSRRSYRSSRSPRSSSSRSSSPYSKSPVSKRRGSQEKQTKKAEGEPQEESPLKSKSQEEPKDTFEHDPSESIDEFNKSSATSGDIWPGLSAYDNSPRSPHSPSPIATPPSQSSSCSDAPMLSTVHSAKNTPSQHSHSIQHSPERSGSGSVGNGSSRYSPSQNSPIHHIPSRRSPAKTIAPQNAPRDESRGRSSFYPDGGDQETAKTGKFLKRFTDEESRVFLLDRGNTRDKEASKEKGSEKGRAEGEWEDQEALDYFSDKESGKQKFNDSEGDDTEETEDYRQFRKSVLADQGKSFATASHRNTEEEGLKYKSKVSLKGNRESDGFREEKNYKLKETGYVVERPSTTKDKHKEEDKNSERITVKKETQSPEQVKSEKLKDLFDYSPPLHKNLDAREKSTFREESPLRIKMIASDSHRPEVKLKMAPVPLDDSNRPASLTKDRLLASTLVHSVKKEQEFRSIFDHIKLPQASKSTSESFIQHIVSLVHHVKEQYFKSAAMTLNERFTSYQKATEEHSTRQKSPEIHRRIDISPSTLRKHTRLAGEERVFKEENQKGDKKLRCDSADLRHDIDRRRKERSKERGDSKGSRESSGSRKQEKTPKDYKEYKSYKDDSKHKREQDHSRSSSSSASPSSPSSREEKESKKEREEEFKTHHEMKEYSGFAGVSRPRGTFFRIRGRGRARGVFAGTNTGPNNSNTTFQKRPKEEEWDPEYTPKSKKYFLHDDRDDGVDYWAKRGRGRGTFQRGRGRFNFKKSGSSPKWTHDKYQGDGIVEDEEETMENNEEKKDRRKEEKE
# Chain of UniProt O00116 (O00116 whole entry, looked up): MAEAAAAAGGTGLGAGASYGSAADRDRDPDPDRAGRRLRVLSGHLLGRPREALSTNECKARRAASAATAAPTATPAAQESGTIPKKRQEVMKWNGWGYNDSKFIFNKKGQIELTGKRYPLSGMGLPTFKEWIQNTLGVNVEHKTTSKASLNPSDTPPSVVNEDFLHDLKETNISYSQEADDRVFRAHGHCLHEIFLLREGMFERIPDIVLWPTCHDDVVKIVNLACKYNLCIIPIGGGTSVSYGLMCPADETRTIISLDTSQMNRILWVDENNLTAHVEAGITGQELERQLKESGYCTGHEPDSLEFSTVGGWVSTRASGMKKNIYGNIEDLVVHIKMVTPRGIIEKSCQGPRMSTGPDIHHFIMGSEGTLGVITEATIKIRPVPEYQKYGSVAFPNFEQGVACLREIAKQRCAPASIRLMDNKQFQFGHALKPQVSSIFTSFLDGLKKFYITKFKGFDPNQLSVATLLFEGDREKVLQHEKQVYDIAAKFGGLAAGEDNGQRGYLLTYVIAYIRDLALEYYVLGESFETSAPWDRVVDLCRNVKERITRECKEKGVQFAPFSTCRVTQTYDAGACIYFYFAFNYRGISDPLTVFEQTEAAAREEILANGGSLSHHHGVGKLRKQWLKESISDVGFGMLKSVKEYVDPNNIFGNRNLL
# Chain of UniProt Q9Y312 (Q9Y312 whole entry, looked up): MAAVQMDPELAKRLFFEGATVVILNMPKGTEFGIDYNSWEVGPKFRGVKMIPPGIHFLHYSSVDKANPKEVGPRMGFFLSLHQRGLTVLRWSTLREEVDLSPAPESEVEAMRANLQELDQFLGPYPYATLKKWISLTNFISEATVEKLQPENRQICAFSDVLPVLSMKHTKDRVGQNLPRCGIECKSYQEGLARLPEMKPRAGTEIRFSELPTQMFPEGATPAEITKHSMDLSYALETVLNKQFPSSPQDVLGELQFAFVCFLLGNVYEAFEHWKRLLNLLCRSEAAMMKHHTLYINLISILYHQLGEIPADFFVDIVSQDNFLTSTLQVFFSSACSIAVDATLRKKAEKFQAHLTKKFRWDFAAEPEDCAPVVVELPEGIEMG
# Chain of UniProt Q5T9A4 (Q5T9A4 whole entry, looked up): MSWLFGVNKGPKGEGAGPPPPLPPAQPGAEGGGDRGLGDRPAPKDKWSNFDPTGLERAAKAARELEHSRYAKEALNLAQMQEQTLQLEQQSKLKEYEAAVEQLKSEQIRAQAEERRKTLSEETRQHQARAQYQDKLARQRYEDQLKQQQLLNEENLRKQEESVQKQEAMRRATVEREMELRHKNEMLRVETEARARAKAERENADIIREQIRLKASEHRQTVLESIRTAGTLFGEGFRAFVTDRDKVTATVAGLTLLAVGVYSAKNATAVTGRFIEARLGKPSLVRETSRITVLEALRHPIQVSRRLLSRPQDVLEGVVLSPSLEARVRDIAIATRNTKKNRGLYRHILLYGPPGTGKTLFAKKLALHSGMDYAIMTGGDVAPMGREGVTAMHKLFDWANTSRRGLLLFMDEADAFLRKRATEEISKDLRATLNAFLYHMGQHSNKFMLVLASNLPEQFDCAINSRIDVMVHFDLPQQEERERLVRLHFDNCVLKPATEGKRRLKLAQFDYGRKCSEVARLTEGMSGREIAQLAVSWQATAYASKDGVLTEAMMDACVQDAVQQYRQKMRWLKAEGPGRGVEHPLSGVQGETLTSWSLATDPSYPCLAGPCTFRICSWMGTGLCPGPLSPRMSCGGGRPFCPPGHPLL
# Chain of UniProt Q9Y487 (Q9Y487 whole entry, looked up): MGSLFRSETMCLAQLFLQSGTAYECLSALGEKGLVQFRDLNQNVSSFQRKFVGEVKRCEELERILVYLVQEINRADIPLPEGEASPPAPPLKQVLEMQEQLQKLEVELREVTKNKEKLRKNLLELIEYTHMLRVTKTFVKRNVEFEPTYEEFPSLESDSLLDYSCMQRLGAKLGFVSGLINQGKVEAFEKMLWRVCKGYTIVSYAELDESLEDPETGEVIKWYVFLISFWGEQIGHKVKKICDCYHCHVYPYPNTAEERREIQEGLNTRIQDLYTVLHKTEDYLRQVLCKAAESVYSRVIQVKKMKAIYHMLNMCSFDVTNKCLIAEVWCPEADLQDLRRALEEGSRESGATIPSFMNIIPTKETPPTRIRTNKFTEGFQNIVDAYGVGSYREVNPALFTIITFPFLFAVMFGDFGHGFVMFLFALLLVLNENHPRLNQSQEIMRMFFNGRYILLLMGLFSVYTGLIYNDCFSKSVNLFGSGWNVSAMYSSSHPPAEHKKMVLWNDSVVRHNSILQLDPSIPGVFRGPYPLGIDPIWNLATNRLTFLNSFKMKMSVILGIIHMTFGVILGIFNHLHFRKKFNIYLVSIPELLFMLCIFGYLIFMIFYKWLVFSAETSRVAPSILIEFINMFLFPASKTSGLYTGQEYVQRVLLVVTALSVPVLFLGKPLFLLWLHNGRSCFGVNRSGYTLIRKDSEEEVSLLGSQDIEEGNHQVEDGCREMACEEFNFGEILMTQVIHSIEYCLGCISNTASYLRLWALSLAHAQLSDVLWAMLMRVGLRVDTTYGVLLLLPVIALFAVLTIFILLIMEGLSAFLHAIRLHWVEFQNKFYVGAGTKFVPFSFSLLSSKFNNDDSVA
Target,log2 fold change [1],log2 fold change [2],log2 fold change [3],log2 fold change [4],log2 fold change (entinostat),log2 fold change (vorinostat),log2 fold change (citarinostat),log2 fold change (silmitasertib),log2 fold change [5],log2 fold change [6],log2 fold change (entospletinib)
ARMC10 (UniProt Q8N2F6),-0.039,0.003,0.005,0.028,0.005,0.056,0.096,0.054,-0.039,-0.062,-0.001
ATIC (UniProt P31939),-0.023,0.001,0.03,-0.009,-0.019,-0.026,0.01,-0.059,-0.066,0.013,0.045
ATP6V0A2 (UniProt Q9Y487),-0.002,-0.072,-0.143,-0.024,0.021,0,0.036,0.079,0.061,-0.043,0.009
ALDH18A1 (UniProt P54886),0.033,-0.03,-0.34,-0.219,0.249,0.194,0.031,0.018,-0.329,-0.372,-0.246
BRIX1 (UniProt Q8TDN6),0.056,-0.025,0.171,0.132,-0.008,0.059,-0.05,0.191,0.401,-0.437,0.029
BTBD6 (UniProt Q96KE9),0.054,0.102,0.469,0.199,-0.039,0.081,0.273,-0.352,-0.011,0.118,0.056
BRD4 (UniProt O60885),-0.031,-0.096,-0.112,-0.119,-0.097,-0.463 (active),-0.123,0.024,-0.129,0.028,0.065
BCLAF1 (UniProt Q9NYF8),0.01,0.006,0.003,0.064,0.047,0.109,0.07,-0.361,0.128,-0.31,0.075
AAR2 (UniProt Q9Y312),-0.016,-0.015,0.066,-0.034,0.026,0.19,-0.009,0.035,0.04,-0.067,-0.017
ATP5ME (UniProt P56385),0.003,-0.007,0.057,-0.04,0.026,-0.027,-0.007,-0.008,-0.037,-0.039,0.027
AGPS (UniProt O00116),-0.013,0.007,-0.112,0,0.023,0.045,0.058,0.011,-0.107,-0.011,0.008
ACAD9 (UniProt Q9H845),-0.009,-0.051,-0.036,-0.012,-0.021,0.033,0.035,0.021,-0.016,0.007,0.02
ATAD3B (UniProt Q5T9A4),0.017,-0.029,-0.089,-0.088,0.013,0.108,-0.016,0.005,0.248,-0.104,0.058
